Drawing on the supplement of paper PMC12024424, this text covers growth reduction for 62 compounds.

Assay [1] relates to Staphylococcus aureus Sa2 (MRSA, cystic fibrosis isolate). As to the kind of experiment: growth reduction vs untreated control (OD550); higher = stronger antibacterial activity. The settings on record: 0.1 mM; 24 h. As for the experimental part:
(§1)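 Single-dose screen of the MedChem Express Drug Repurposing Library (0.1 mM, 1% DMSO) against planktonic MRSA S. aureus Sa2 (CF isolate) in TSB in 96-well plates, 37 °C aerobic, 24 h. Assays were run in triplicate and repeated twice.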

Assay [2] shares this test system. As to the kind of experiment: growth reduction vs untreated control (viable cell count); higher = stronger antibacterial activity; extreme values may be limits of the assay. The settings on record: 0.1 mM; 24 h. How it is done: as §1

Counter-ions that a name gives are not always drawn.

Regarding `O=C(NS(=O)(=O)c1ccc(Br)s1)c1ccc(Cl)cc1Cl` [Tasisulam], the growth reduction in assay [1] and in assay [2] was 100% each time.
Consider `C=C[C@@H]1C[C@]1(NC(=O)[C@@H]1C[C@@H](Oc2ncc(OC)c3ccc(Cl)cc23)CN1C(=O)[C@@H](NC(=O)OC(C)(C)C)C(C)(C)C)C(=O)NS(=O)(=O)C1CC1` [Asunaprevir], for which the growth reduction in assay [1] and in assay [2] was 100% each time.
For `CN(C)CCOc1ccc(/C(=C(/CCCl)c2ccccc2)c2ccccc2)cc1` [Toremifene (citrate)], the growth reduction in assay [1] and in assay [2] was 100% throughout.
For `COc1cc(C(=O)O)ccc1NC(=O)[C@@H]1N[C@@H](CC(C)(C)C)[C@](C#N)(c2ccc(Cl)cc2F)[C@H]1c1cccc(Cl)c1F` [Idasanutlin], the growth reduction in assay [1] and in assay [2] was 100% throughout.
`O=C(O)Cc1cc(I)c(Oc2ccc(O)c(I)c2)c(I)c1` [Tiratricol]: the growth reduction in assay [1] and in assay [2] was 100% in each case.
For `CNCCC(Oc1ccc(C(F)(F)F)cc1)c1ccccc1` (centres undefined) [Fluoxetine (hydrochloride)], the growth reduction in assay [1] and in assay [2] was 100% each time.
Regarding `CC1(C)CC=C(c2nc(C3CC(C)(C)OC(C)(C)C3)ccc2NC(=O)c2nc(C#N)c[nH]2)CC1` [Edicotinib], the growth reduction in assay [1] was 99.3%; in assay [2], 100%.
For `CSc1ccc(C(=O)/C=C/c2cc(C)c(OC(C)(C)C(=O)O)c(C)c2)cc1` [Elafibranor], in that order: 91.6% and 95%.
Taken in the same sequence, the figures for `C=Cc1cc(O)cc2nc(-c3ccc(O)c(F)c3)oc12` [Prinaberel] were 100% and 100%.
For `CC1(S(=O)(=O)O)CC(=O)c2ccccc2C1=O` (centres undefined) [Menadione bisulfite (sodium)], in that order: 99.5% and 100%.
As for `O=C(O)c1ccc2nc(-c3cc(Cl)cc(Cl)c3)oc2c1` [Tafamidis], the growth reduction in assay [1] was found to be 99.5%; in assay [2] it was 100%.
Taken in the same sequence, the figures for `COC(=O)N[C@H](C(=O)N1CCC[C@H]1c1nc(-c2ccc3c(c2)O[C@@H](c2ccccc2)n2c-3cc3cc(-c4c[nH]c([C@@H]5CCCN5C(=O)[C@@H](NC(=O)OC)C(C)C)n4)ccc32)c[nH]1)C(C)C` [Elbasvir] were 97.8% and 100%.
Turning to `C=CCNc1c(O)cc2c(O)c1C[C@@H](C)C[C@H](OC)[C@H](O)[C@@H](C)/C=C(\C)[C@H](OC(N)=O)[C@@H](OC)/C=C\C=C(/C)C(=O)N2` [Retaspimycin (Hydrochloride)], the growth reduction in assay [1] and in assay [2] was 100% in each case.
Regarding `O=C(O)c1ccccc1Nc1cccc(C(F)(F)F)c1` [Flufenamic acid], the growth reduction came to 93.6% in assay [1] and 98% in assay [2].
Taken in the same sequence, the figures for `Cc1cn(-c2cc(NC(=O)c3ccc(C)c(Nc4nccc(-c5cccnc5)n4)c3)cc(C(F)(F)F)c2)cn1` [Nilotinib] were 100% and 92%.
For the compound `N[C@@H](Cc1cc(I)c(Oc2cc(I)c(O)c(I)c2)c(I)c1)C(=O)O` [L-Thyroxine (sodium salt pentahydrate)], the growth reduction in assay [1] and in assay [2] was 100% in each case.
Consider `Clc1ccc(COC(Cn2ccnc2)c2ccc(Cl)cc2Cl)c(Cl)c1` (centres undefined) [Miconazole (nitrate)], for which the growth reduction in assay [1] and in assay [2] was 100% in each case.
As to `C=CC(=O)Nc1cc(Nc2nccc(-c3cn(C)c4ccccc34)n2)c(OC)cc1N(C)CCN(C)C` [Osimertinib (dimesylate)], the growth reduction in assay [1] and in assay [2] was 100% in each case.
With `Cc1ccc(C(=O)Nc2ccc(CN3CCN(C)CC3)c(C(F)(F)F)c2)cc1C#Cc1cnc2cccnn12` [Ponatinib], the figures for the growth reduction in assay [1] and in assay [2] were 100% and 95%, respectively.
For `Cc1c(Cl)cccc1Nc1ccccc1C(=O)O` [Tolfenamic Acid], in that order: 100% and 99%.
For `Clc1ccc(CSC(Cn2ccnc2)c2ccc(Cl)cc2Cl)cc1` (centres undefined) [Sulconazole (nitrate)], in that order: 93.4% and 100%.
For `Nc1ccn([C@@H]2O[C@H](CO)[C@@H](O)C2(F)F)c(=O)n1` [Gemcitabine], in that order: 100% and 100%.
On to `Cc1cc(SCc2sc(-c3ccc(C(F)(F)F)cc3)nc2C)ccc1OCC(=O)O`, for which the growth reduction in assay [1] and in assay [2] was 100% throughout.
For `CC(=O)[C@]1(O)Cc2c(O)c3c(c(O)c2[C@@H](O[C@H]2C[C@H](N)[C@H](O)[C@H](C)O2)C1)C(=O)c1ccccc1C3=O` [Idarubicin (hydrochloride)], the growth reduction in assay [1] came out at 98.1%; in assay [2], 100%.
On to `CCC[C@H](Oc1cc(C)c(-n2cc(C(F)(F)F)cn2)c(C)c1)c1ccc(C(=O)NCCC(=O)O)cc1`, for which the growth reduction in assay [1] and in assay [2] was 100% throughout.
On to `C/C=C(/C(=C/C)c1ccc(O)cc1)c1ccc(O)cc1` [Dienestrol], for which the growth reduction was determined as 99.7% in assay [1] and 92% in assay [2].
For `CNC(=O)c1cc(Oc2ccc(NC(=O)Nc3ccc(Cl)c(C(F)(F)F)c3)cc2)ccn1` [Sorafenib], in that order: 93.5% and 100%.
For `Oc1c(Br)cc(Br)c2cccnc12` [Broxyquinoline], in that order: 100% and 100%.
As for `CC(C)(C)CC(C)(C)c1ccc(OCCOCC[N+](C)(C)Cc2ccccc2)cc1` [Benzethonium chloride], the growth reduction in assay [1] and in assay [2] was 100% throughout.
`Clc1ccc(C(c2ccccc2Cl)C(Cl)Cl)cc1` (centres undefined) [Mitotane]: the growth reduction in assay [1] and in assay [2] was 100% throughout.
Take `COC(=O)/C=C/C(=O)OCCN1C(=O)CCC1=O` [Diroximel fumarate]: the growth reduction in assay [1] and in assay [2] was 100% in each case.
Take `c1ccc(-c2ccc(C(c3ccccc3)n3ccnc3)cc2)cc1` (centres undefined) [Bifonazole]: the growth reduction in assay [1] and in assay [2] was 100% throughout.
As to `O=c1[nH]cnc2c1cnn2[C@@H]1O[C@H](CO)[C@@H](O)[C@H]1O` [Allopurinol riboside], the figures for the growth reduction in assay [1] and in assay [2] were 99.9% and 100%, respectively.
For `CC(C)(C)c1ccc(C(O)CCCN2CCC(C(O)(c3ccccc3)c3ccccc3)CC2)cc1` (centres undefined) [Terfenadine], in that order: 100% and 100%.
For the compound `CC(=O)c1cc2c(o1)C(=O)c1ccccc1C2=O` [Napabucasin], the growth reduction in assay [1] and in assay [2] was 100% throughout.
Take `Cc1noc(-c2ccc(-c3ccc(C4(C(=O)O)CC4)cc3)cc2)c1NC(=O)O[C@H](C)c1ccccc1`: the growth reduction in assay [1] and in assay [2] was 100% each time.
For `CN1CC[C@@H](NC(=O)Nc2ccc(C#N)cc2)C[C@@H]1c1nc2ccccc2[nH]1` [Glasdegib], the growth reduction stood at 100% in assay [1] and 98% in assay [2].
Regarding `Cc1ccc(-n2[nH]c(C)c(N=Nc3cccc(-c4cccc(C(=O)O)c4)c3O)c2=O)cc1C` [Eltrombopag], the growth reduction in assay [1] is 96.5%; in assay [2], 100%.
For `CO[C@H](C(=O)[C@@H](O)[C@@H](C)O)[C@@H]1Cc2cc3cc(O[C@H]4C[C@@H](O[C@H]5C[C@@H](O)[C@H](O)[C@@H](C)O5)[C@H](O)[C@@H](C)O4)c(C)c(O)c3c(O)c2C(=O)[C@H]1O[C@H]1C[C@@H](O[C@H]2C[C@@H](O[C@H]3C[C@](C)(O)[C@H](O)[C@@H](C)O3)[C@@H](O)[C@@H](C)O2)[C@H](O)[C@@H](C)O1` [Plicamycin], in that order: 99.6% and 100%.
Turning to `O=C(O)CCCc1cc2cc(Cl)ccc2n1S(=O)(=O)c1ccc2ncsc2c1` [Lanifibranor], the growth reduction came to 99.1% in assay [1] and 99% in assay [2].
For `Cc1cc(O[C@@H](CCC(F)(F)F)c2ccc(C(=O)NCCC(=O)O)cc2)cc(C)c1-c1ccc(C(C)(C)C)cc1` [Adomeglivant], in that order: 100% and 100%.
For `COc1cc(NC(C)CCCN)c2ncccc2c1` (centres undefined) [Primaquine (Diphosphate)], in that order: 91.2% and 94%.
For `Nc1ccc(S(=O)(=O)Nc2cnc3c(Cl)cccc3n2)cc1` [Chloroquinoxaline sulfonamide], the growth reduction in assay [1] was 91.6%; in assay [2], 99%.
Regarding `CCN(CC)CC#CCOC(=O)C(O)(c1ccccc1)C1CCCCC1` (centres undefined) [Oxybutynin (chloride)], the growth reduction in assay [1] was 94.3%; in assay [2], 91%.
For `CO[C@@H](Cc1ccc(OCCc2nc(-c3ccccc3)oc2C)c2ccsc12)C(=O)O` [Aleglitazar], in that order: 92.2% and 90%.
For `CCc1oc2ccccc2c1C(=O)c1cc(Br)c(O)c(Br)c1` [Benzbromarone], in that order: 100% and 100%.
`NC(=O)[C@@H]1CC[C@@H]2CN1C(=O)N2OS(=O)(=O)O` [Avibactam (sodium)]: the growth reduction in assay [1] was found to be 96.6%; in assay [2], 97%.
In the case of `O=C(NCc1ccc(Oc2ccccc2)cc1)c1nc(-c2cc(Br)c(O)c(Br)c2)no1`, the growth reduction is 95.3% in assay [1] and 100% in assay [2].
For `O=C1NCCN1CCN1CCC(c2cn(-c3ccc(F)cc3)c3ccc(Cl)cc23)CC1` [Sertindole], in that order: 93.6% and 97%.
Taken in the same sequence, the figures for `C=C[C@@H]1C[C@]1(NC(=O)[C@@H]1C[C@@H]2CN1C(=O)[C@H](C(C)(C)C)NC(=O)O[C@@H]1C[C@H]1CCCCCc1nc3ccc(OC)cc3nc1O2)C(=O)NS(=O)(=O)C1CC1` [Grazoprevir potassium salt] were 97.2% and 100%.
For `C[C@H](Nc1cc(-c2cnn(C)c2)cc(Nc2cnccn2)n1)c1ccc(F)cc1` [Ilginatinib (maleate)], in that order: 100% and 95%.
Consider `Cn1c(O)c(C2=c3ccccc3=NC2=O)c2ccccc21` [Meisoindigo], for which the growth reduction in assay [1] and in assay [2] was 100% each time.
For the compound `CC(/C=C/C=C(\C)C(=O)O)=C\C=C\C=C(C)\C=C\C=C(/C)C(=O)O` [Transcrocetin meglumine salt], the growth reduction in assay [1] worked out at 100%; in assay [2], 92%.
Taken in the same sequence, the figures for `O=C(O)CNC(=O)c1nc(Cl)c2ccccc2c1O` were 100% and 100%.
Taken in the same sequence, the figures for `NC(=O)N1c2ccccc2C[C@H](O)c2ccccc21` [Eslicarbazepine] were 92.7% and 94%.
For the compound `O=C(O)CNC(=O)c1c(=O)cc(CCc2ccccc2)n2[nH]cnc12` [Enarodustat], the growth reduction in assay [1] came out at 93.3%; in assay [2], 92%.
Taken in the same sequence, the figures for `Cc1cc(C)cc([C@@H]2CCCN2Cc2ccc(Oc3ccc(C(N)=O)cc3F)cc2)c1` [Aticaprant] were 100% and 100%.
Taken in the same sequence, the figures for `Cc1cc(CC(C)CC(C)(C)C)n(O)c(=O)c1` (centres undefined) [Piroctone olamine] were 100% and 100%.
For the compound `O=C(CCCCCCNC(=O)c1cnc(N(c2ccccc2)c2ccccc2)nc1)NO` [Ricolinostat], the growth reduction in assay [1] and in assay [2] was 100% in each case.
With `COC1=C(OC)C(=O)C(CCCCCCCCCC[P+](c2ccccc2)(c2ccccc2)c2ccccc2)=C(C)C1=O` [Mitoquinone (mesylate)], the growth reduction in assay [1] and in assay [2] was 100% in each case.
As for `CCOc1cc(CC(=O)N[C@@H](CC(C)C)c2ccccc2N2CCCCC2)ccc1C(=O)O` [Repaglinide], the growth reduction is 96.9% in assay [1] and 100% in assay [2].
Taken in the same sequence, the figures for `O=C(Nc1ccc([N+](=O)[O-])cc1Cl)c1cc(Cl)ccc1O` [Niclosamide] were 99.8% and 100%.
